Source: PubChem
Most compounds without a hit are left out; they make up all but 3% or so of the library.
Tau fluor counter – counter-screen for tau fibril formation inhibitors. AID 1463. 280,000 tested, 0.93% active. Potency, µM (top dose mostly 57.7 µM). tau K18 P301L Alexa594 fluorescence, heparin fibrillization; also: nearly all actives have a fitted effect of over 55% in size
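Human tau K18 P301L (15 uM unlabeled, 0.24 uM Alexa 594-labeled) in 100 mM sodium acetate pH 7 with 20 uM heparin, 6 hr at 37 C. ThT 30 uM added, 1 hr ambient; Alexa 594 FP and total fluorescence read at 555/632 nm.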
TRb-SRC2 inh – disrupts binding of human TR beta to SRC2; 280,000 tested, 0.065% active; TRbeta-SRC2 peptide binding, fluorescence polarization; receptor liganded with 1 µM T3; Potency, µM (top dose mostly 106 µM), actives largely listed as inhibitors; also: nearly all actives have a fitted effect of over 50% in size
Target sequence (P10828 whole entry, looked up): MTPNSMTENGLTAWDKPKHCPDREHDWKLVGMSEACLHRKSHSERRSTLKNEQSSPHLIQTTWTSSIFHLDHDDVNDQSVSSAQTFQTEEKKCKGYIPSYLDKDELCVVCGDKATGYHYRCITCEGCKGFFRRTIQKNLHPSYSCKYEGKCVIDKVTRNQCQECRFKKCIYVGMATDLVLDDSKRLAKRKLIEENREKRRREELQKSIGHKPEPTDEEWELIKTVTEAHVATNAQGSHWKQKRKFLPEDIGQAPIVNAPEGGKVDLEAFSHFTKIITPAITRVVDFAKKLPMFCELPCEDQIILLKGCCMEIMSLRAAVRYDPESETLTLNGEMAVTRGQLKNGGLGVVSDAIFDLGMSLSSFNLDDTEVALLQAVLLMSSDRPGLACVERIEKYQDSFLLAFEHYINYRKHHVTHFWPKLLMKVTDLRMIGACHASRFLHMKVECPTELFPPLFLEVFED
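Decrease in fluorescence polarization of 20 nM Texas Red SRC2 coactivator peptide flagged inhibition of its binding to 0.6 uM TRb LBD; 1 uM T3 included, incubation 5 hr, ex 555/em 632 nm.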
Tau fibril FP – inhibitors of human tau fibril formation; P10636; K18 P301L tau heparin fibrillization, Alexa594 FP, 6 h; Potency, µM (series often up to 57.7 µM), most hits filed as inhibitors; 280,000 tested, 0.39% active; AID 1468; also: nearly all actives have a fitted effect of over 55% in size
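Quantitative HTS format: compounds meet 15 uM recombinant K18 P301L tau and Alexa 594-tau tracer in 100 mM sodium acetate pH 7; 20 uM heparin triggers fibrillization at 37 C over 6 hr; FP gives the signal.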
TR SRC2 fluor cs – counter-screen for TRb-SRC2 inhibitors: fluorescence interference. AID 1479. 280,000 tested, 0.29% active. TRb/SRC2 Texas Red total fluorescence interference. Potency, µM (highest dose often 106 µM); active = well fitted curve in either direction with a large enough effect; inconclusive = small, poorly fitted or top-dose-only effect
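Human TRβ ligand-binding domain (0.6 uM) and Texas Red SRC2 peptide (20 nM) in Tris buffer with 1 uM T3 and 5% DMSO were incubated with pinned compound for 5 hr at ambient temperature. Total fluorescence was computed as S + 2P (555/632 nm).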
Tau fibril ThT – blocks human tau fibril formation measured by thioflavin T; P10636; recombinant tau K18 P301L, heparin-induced fibrillization, ThT fluorescence; Potency, µM (titrated, usually from 57.4 µM), usual class: inhibitors; 270,000 tested, 2.1% active; AID 1460; also: nearly all actives have a fitted effect of over 55% in size
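ThT emission at 510 nm, taken 1 hr after adding 30 uM dye, quantifies aggregates formed when 20 uM heparin acts on human tau K18 P301L for 6 hr at 37 C.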
Numbers stand for hits; i = inactive; ? = inconclusive; nt = no result shown; [ ] = dose if it differs, or a comment. Unless noted, calls follow the shape of the dose curve; as a rule, active = well fitted curve in the direction sought with a large enough effect; inconclusive = small, poorly fitted or top-dose-only effect, or another doubt; inactive = no such curve, though single readings can be large; an effect the other way counts as inactive or inconclusive.

SMILES	Tau fluor counter	TRb-SRC2 inh	Tau fibril FP	TR SRC2 fluor cs	Tau fibril ThT
CCOc1ccc(CC(=O)Nc2c(C(=O)c3ccccc3)oc3ccc(OC)cc23)cc1OCC	i	i	i	i	i
Cc1cccc(NC(=O)CC2Nc3cccc4cccc(c34)NC2=O)c1 (stereo not given)	8.91µM[quencher]	i[11.2 µM]	i	i[11.2 µM]	?
CN(C)c1ccc(/C=N/NC(=O)C(=O)/C=C2\NC3(CCCC3)Cc3ccccc32)cc1	i	i	i	i	2.2µM
O=C(NN1C(=O)/C(=C/C=C/c2ccco2)SC1=S)c1ccncc1	?	i	?	i	nt
O=c1[nH][nH]c(-c2ccccc2O)c1C(C[N+](=O)[O-])c1cccc(Cl)c1 (stereo not given)	?	i	i	i	25µM
O=C(COc1ccc(F)cc1)Nc1ccc(S(=O)(=O)N(Cc2ccccc2)c2ccccc2)cc1	?	i	?	i	i
Cc1cc2c(cc1NS(=O)(=O)c1ccc(Br)cc1)n(C)c(=O)c(=O)n2C	i	i	i	2239µM[quencher]	i
CCCSC1=N/C(=C\C=C\c2ccco2)C(=O)S1	?	i	?	?	14µM
COc1cc(Nc2c3c(nc4ccccc24)CCCC3)cc(OC)c1OC	i	i	i	i	?
c1cc(CNc2ccc(N3CCOCC3)cc2)ccn1	?	i	?	i	22µM
COc1cc(/C=C2\CCC/C(=C\c3ccc(O)c(OC)c3)C2=O)ccc1O	nt	i	nt	i	nt
COc1cc(/C=N/N2C(=O)CSC2=S)ccc1O	i	i	i	i	14µM
CCC(=O)NCCc1c[nH]c2ccccc12	i	i	i	i	i
[O-][N+]1=c2ccc(Nc3ccccc3)cc2=NC12CCCCC2	?	?	?	i	7.1µM
O=[N+]([O-])c1cccc(C(=Nc2ccccc2)NO)c1	i	i	i	i	i
COc1ccc2cc(C3CC(c4ccco4)=NN3S(C)(=O)=O)c(Cl)nc2c1 (stereo not given)	i	i	i	i	?
CN1CC=C2C(C#N)=C(N)C(C#N)(C#N)C(c3cccc(Cl)c3Cl)C2C1 (stereo not given)	i	i	?	i	?
CCCCCCC(=O)Nc1nc(C)c(-c2csc(Nc3cc(OC)ccc3OC)n2)s1	?	i	?	i	?
CC[n+]1c(/C=C/N(C)c2ccccc2)oc2ccc(Cl)cc21	i	i	i	i	i
O=c1[nH][nH]c(-c2ccccc2O)c1C(C[N+](=O)[O-])c1ccccc1 (stereo not given)	i	i	i	i	i
C=C[C@@]1(C)CC(=O)[C@]2(O)[C@@]3(C)[C@H](O)CCC(C)(C)[C@@H]3[C@H](O)[C@H](OC(C)=O)[C@@]2(C)O1	nt	i	nt	i	nt
CC1C/C(=C\c2cccnc2)C(=O)/C(=C/c2cccnc2)C1 (stereo not given)	i	i	?	i	7.1µM
CN(C)c1ccc(N=Nc2ccccc2C(=O)OCC(=O)Nc2ccccc2C(F)(F)F)cc1	?	i	?	i	5µM
CC(=O)/C(=N\Nc1ccc(Cl)cc1)Sc1nnc(-c2ccccc2)n1-c1ccccc1	i	i	i	i	i
CC1=C(C#N)C(=O)NC(=O)/C1=C\c1ccc(-c2ccc(C)cc2[N+](=O)[O-])o1	?	i	?	i	16µM
SMILES	Tau fluor counter	TRb-SRC2 inh	Tau fibril FP	TR SRC2 fluor cs	Tau fibril ThT
COc1ccc(C(=O)NC(=S)NNC(=O)Cc2cccs2)cc1	i	i	i	i	i
Cc1cccc(NC(=O)c2nc[nH]c2C(=O)N[C@@H](CC(C)C)C(=O)OCc2ccccc2)c1	?	i	25µM	i	i
CC(=O)Nc1ccccc1	i	i	i	i	i
COc1ccc(-c2cc(-c3ccccc3O)[nH]n2)cc1OC	?	i	?	i	?
CN(C)c1ccc(N=Nc2ccccc2C(=O)OCC(=O)N2CCCCCC2)cc1	i	i	i	i	8.9µM
Clc1ccc(Cl)c(Cl)c1Cl	nt	i	nt	i	nt
